Results on five compounds are retold here after PubChem BioAssay.

Assay [1] in a line: anti-His antibody binders, primary screen, artefact control for SMM control protein annotation, biochemical, small-molecule microarray, 635 nm fluorescence (AID 1128).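 Note: score merges feature fluorescence with signal-to-noise for each printed compound spot.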 Particulars: anti-His Alexa647 antibody binding, higher = more signal.
In assay [2] the test system is Human papillomavirus type 1a E7 protein (residues 1-88). As to the kind of experiment: HPV1a E7 small-molecule binders, primary screen, biochemical, small-molecule microarray, residues 1-88, 635 nm (AID 1129). The note with it: small-molecule microarray binding, fluorescence 635 nm; higher = more signal.
Assay [3] deals with Focal adhesion kinase 1 (Homo sapiens) (UniProt Q05397). As to the kind of experiment: small-molecule microarray binders of FAK, primary screen, biochemical, 635/667 nm fluorescence, BSA, DTT (AID 1130).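 Note: composite of spot emission at 667 nm and signal to noise over triplicate slides.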 Particulars: PTK2 binding, 635 nm fluorescence, higher = more signal.
Assay [4] has as its system Fibrinogen (Alexa647-labelled). Description: fibrinogen binders on compound microarrays, profiling panel, artefact control for SMM control-protein annotation, biochemical, small-molecule microarray, 635/667 nm fluorescence (AID 1131).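 Note: z-score merges 667 nm fluorescence with per-spot signal-to-noise over triplicate slides.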 Particulars: fibrinogen-A647 binding fluorescence, higher = more signal.
In assay [5] the target is Follistatin (Homo sapiens) (UniProt P19883). As to the kind of experiment: follistatin binders on small-molecule microarrays, primary screen, biochemical, small-molecule microarray, 635/667 nm fluorescence (AID 1132). Particulars: FST binding, 635 nm fluorescence, higher = more signal.
The target in assay [6] is Fibroblast growth factor 2 (Homo sapiens) (UniProt P09038). As to the kind of experiment: FGF2 binders on small-molecule microarrays, primary screen, biochemical, small-molecule microarray, 635/667 nm fluorescence (AID 1133). The note with it: small-molecule microarray binding, FGF2, fluorescence 635/667; higher = more signal.
Assay [7] in a line: mitochondrial membrane potential change in A549 cells, profiling panel, cell-based, JC-1 fluorescence, basal, 24 h, 100 nL (AID 1138).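 Note: A549 lung adenocarcinoma cells under basal conditions with no added stimulus; test concentration not given here.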 Particulars: higher = more signal.
Another assay has as its system Lefty1. Description: Lefty1 binders on small-molecule microarrays, primary screen, biochemical, small-molecule microarray, 635/667 nm fluorescence (AID 1139). Particulars: small-molecule microarray binding, fluorescence 635/667; higher = more signal.
The subject of assay [8] is wheat germ agglutinin (Triticum aestivum), Alexa647-labelled. Description: wheat germ agglutinin binders on compound microarrays, profiling panel, artefact control for SMM control-protein annotation, biochemical, small-molecule microarray, 635/667 nm fluorescence (AID 1140).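 Note: score merges 667 nm feature emission with signal to noise over triplicate slides.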 The note with it: WGA-A647 binding, 635 nm fluorescence, higher = more signal.
The target in assay [9] is Luciferin 4-monooxygenase (Photinus pyralis) (UniProt P08659). Description: firefly luciferase enzyme inhibitors, primary screen, biochemical, luminescence, purified enzyme, 2006 set (AID 1141).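 Note: cell-free assay with purified firefly luciferase at 100 ng per well in PBS; test concentration not given here.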 The note with it: SteadyGlo luminescence, 30 min, higher = more signal, called active from +8 up or from −8 down.
The subject of assay [10] is Wnt5a (protein binding on small-molecule microarray). As to the kind of experiment: Wnt5a binders on small-molecule microarray, primary screen, biophysical, 635/667 nm fluorescence (AID 1142).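 Note: fluorescence read at 667 nm with signal to noise per printed feature.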 Particulars: 635 nm fluorescence, higher = more signal.
Assay [11] can be described thus: cell viability in Huh7 cells, primary screen, cytotoxicity control for HCV replication inhibitor project, CellTiter-Glo luminescence, basal, 48 h (AID 1143).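 Note: Huh7 hepatoma cells carrying a hepatitis C replication reporter with no stimulus; test concentration not given here.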 The note with it: Huh7 HCV replicon, higher = more signal, called active from +8 up or from −8 down. A general note: ATP-based viability assays read luminescence as a measure of living cells.
Assay [12] is described as follows: P. aeruginosa biofilm formation inhibitors, primary screen, PAO1 strain, BacTiter-Glo luminescence, LB-PBS (AID 1144). The note with it: 12 h, higher = more signal.
The nature of assay [13]: CREB reporter modulators without forskolin, primary screen, cell-based, PC12, CRE-LacZ reporter, unstimulated (AID 1145). The note with it: no forskolin, luminescence, 4.5 h, higher = more signal, called active from +8 up or from −8 down.
Assay [14] is described as follows: CREB reporter modulators under forskolin, primary screen, cell-based, PC12, CRE-LacZ reporter, forskolin-stimulated (AID 1146).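 Note: PC12 cells with 6xCRE LacZ reporter stimulated by forskolin 10 µM; beta-galactosidase reporter signal reflecting CREB driven transcription.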 The note with it: luminescence, 4.5 h, higher = more signal, called active from +8 up or from −8 down.
Assay [15] addresses Streptavidin (Streptomyces avidinii) (UniProt P22629). As to the kind of experiment: streptavidin binders on small-molecule microarray, primary screen, artefact control for SMM compound annotation, biophysical, 635/667 nm fluorescence (AID 1147).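 Note: signal reflects streptavidin binding to arrayed compounds as a control protein.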 The note with it: streptavidin binding, higher = more signal.
Assay [16] in a line: small-molecule binders of probe aInhba, primary screen, biochemical, small-molecule microarray, 635/667 nm fluorescence (AID 1148).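 Note: score merges 667nm spot fluorescence with signal-to-noise for antibody binding to printed compounds.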 Particulars: higher = more signal.
Assay [17] addresses Torsin-1A (Homo sapiens) (UniProt O14656). As to the kind of experiment: torsin A binders from cell lysate, primary screen, small-molecule microarray, wild-type, 635/667 nm (AID 1149). The note with it: COS7 hTOR1A-WT lysate, 635 nm fluorescence, higher = more signal.
The target is the same in assay [18]. Description: small-molecule binders of mutant TOR1A in lysate, primary screen, cell lysate, small-molecule microarray, COS7 lysate, 635/667 nm fluorescence (AID 1150).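 Note: score pools 667 nm emission and signal to noise measuring lysate protein binding.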 The note with it: COS7 hTOR1A mutant lysate, 635 nm fluorescence, higher = more signal.
The test system of assay [19] is Sonic hedgehog protein (Shh). As to the kind of experiment: small-molecule binders of Shh protein, primary screen, biochemical, small-molecule microarray, 635/667 nm fluorescence (AID 1151).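 Note: Shh protein binding to compounds spotted on small-molecule microarray slides; score combines spot fluorescence intensity with signal-to-noise across triplicate slides.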 The note with it: small-molecule microarray binding, 635 nm fluorescence; higher = more signal.

Each structure is given as a SMILES string. The source made the active and inactive calls. Unless noted, the rule behind the calls is not given here.

Sequence of Focal adhesion kinase 1 (Homo sapiens) (Q05397 whole entry, looked up): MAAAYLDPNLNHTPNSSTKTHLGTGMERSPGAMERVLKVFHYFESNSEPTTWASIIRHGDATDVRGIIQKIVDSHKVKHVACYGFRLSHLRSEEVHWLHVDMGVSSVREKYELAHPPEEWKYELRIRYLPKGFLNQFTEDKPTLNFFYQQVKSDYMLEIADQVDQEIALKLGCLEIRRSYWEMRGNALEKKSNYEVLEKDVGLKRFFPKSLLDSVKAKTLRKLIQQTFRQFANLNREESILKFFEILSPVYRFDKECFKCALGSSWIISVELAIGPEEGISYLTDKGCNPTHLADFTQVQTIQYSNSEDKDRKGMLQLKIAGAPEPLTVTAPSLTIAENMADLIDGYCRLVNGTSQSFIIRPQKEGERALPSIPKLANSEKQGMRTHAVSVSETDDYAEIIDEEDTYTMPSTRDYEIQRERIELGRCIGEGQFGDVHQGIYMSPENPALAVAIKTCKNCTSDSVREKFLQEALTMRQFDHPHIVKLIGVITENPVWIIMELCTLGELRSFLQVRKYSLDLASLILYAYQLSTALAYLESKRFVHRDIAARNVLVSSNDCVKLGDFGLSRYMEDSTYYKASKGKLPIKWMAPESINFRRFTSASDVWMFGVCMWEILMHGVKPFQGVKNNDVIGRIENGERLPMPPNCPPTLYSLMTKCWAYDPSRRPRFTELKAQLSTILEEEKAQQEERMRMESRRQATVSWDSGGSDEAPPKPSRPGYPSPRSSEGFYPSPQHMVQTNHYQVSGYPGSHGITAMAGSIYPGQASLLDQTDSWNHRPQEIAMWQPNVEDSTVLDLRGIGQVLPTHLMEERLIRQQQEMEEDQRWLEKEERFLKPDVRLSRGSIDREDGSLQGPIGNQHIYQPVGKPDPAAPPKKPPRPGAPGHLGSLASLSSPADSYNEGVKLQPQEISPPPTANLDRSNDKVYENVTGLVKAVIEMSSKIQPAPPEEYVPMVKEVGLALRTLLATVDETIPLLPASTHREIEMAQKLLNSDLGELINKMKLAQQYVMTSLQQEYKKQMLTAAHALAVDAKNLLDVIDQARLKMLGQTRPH
Sequence of Streptavidin (Streptomyces avidinii) (P22629 whole entry, looked up): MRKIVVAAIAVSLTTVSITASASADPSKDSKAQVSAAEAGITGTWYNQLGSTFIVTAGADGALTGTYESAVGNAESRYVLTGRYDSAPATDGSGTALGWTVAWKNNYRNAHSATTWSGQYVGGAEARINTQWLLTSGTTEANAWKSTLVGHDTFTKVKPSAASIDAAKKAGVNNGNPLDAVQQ
Sequence of Torsin-1A (Homo sapiens) (O14656 whole entry, looked up): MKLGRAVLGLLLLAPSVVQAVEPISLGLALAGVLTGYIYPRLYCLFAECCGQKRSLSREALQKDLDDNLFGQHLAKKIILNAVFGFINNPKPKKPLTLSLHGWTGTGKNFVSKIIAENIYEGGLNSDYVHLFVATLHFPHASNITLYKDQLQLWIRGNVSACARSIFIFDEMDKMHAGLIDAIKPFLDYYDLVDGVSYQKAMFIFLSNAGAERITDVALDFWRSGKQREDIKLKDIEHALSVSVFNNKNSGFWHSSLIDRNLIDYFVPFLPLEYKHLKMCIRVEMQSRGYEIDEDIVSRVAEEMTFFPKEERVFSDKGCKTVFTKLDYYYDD
Sequence of Fibroblast growth factor 2 (Homo sapiens) (P09038 whole entry, looked up): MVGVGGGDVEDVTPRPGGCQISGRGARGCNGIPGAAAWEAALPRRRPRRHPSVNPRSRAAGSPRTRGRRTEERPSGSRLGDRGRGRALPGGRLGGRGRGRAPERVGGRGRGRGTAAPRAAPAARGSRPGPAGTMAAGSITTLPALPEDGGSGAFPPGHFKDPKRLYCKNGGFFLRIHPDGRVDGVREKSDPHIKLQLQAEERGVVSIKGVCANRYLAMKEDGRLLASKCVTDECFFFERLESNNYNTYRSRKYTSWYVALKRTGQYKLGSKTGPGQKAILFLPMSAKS
Sequence of Follistatin (Homo sapiens) (P19883 whole entry, looked up): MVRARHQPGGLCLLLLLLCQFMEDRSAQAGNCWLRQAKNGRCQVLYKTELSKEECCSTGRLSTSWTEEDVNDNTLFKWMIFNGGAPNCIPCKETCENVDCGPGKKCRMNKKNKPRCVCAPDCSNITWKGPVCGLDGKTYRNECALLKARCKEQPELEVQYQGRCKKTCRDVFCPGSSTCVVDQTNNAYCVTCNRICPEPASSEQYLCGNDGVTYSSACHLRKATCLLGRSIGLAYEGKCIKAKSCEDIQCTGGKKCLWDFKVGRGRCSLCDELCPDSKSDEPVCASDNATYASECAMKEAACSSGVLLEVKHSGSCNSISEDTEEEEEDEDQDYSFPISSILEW
Sequence of Luciferin 4-monooxygenase (Photinus pyralis) (P08659 whole entry, looked up): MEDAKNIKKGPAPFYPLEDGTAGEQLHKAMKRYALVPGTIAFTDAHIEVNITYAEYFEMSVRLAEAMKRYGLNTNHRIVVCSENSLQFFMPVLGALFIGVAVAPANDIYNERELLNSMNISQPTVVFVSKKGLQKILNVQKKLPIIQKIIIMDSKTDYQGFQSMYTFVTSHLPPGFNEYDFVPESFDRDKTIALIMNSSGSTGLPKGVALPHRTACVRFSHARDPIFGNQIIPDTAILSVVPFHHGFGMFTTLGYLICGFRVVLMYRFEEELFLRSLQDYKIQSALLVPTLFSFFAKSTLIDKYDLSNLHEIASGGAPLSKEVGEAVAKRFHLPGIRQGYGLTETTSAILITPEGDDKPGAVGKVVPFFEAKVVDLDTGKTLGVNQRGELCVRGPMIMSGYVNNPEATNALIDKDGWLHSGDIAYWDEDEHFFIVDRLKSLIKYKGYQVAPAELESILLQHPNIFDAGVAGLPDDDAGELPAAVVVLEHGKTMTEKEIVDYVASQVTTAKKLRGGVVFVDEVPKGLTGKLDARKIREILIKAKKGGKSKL

As to `C=CC[C@@]1(C(=O)NCCN2CCOCC2)N=C(c2ccc(OCCCO)cc2)O[C@@H]1c1ccccc1CN=[N+]=[N-]`, the composite z-score in [1] is 2.83; in assay [2] it was 1.23; in assay [3], 0.269; in assay [4], 0.216; in [5], 0.898; in assay [6], -0.224. Also, the composite z-score was -0.0903 in the assay with Lefty1; 1 in assay [8]; 0.13 in [10]; 0.349 in assay [15]; -0.197 in assay [16]; 0.598 in the assay with Torsin-1A (Homo sapiens) [17]. For the same compound, the values for the composite z-score (with Torsin-1A (Homo sapiens) [18]; in assay [19]) were 1.16 and -0.0578, respectively. The z-score in assay [7] was 0.127; in assay [9] it was -3.74 (inactive); in assay [11], -4.2 (inactive); in assay [12] it was -0.557 (inactive); in [13], 0.526 (inactive); in assay [14], -1.22 (inactive).
For `CO[C@H]1O[C@H](CO)[C@@H](OC(=O)Nc2ccccc2-c2ccccc2)[C@H](OC(=O)Nc2ccccc2-c2ccccc2)[C@H]1OC(=O)Nc1ccccc1-c1ccccc1`, the composite z-score in assay [1] is 2.54; in assay [2], 1.27; in [3], 0.464; in assay [4], 1.02; in [5], 1.3; in [6], 1.63. The composite z-score worked out at 0.644 in the assay on Lefty1; 0.745 in [8]; 0.764 in [10]; 0.244 in [15]; 0.243 in assay [16]; 0.93 with Torsin-1A (Homo sapiens) [17]. Also, the figures for the composite z-score (with Torsin-1A (Homo sapiens) [18]; in assay [19]) were 0.885 and 1.61, respectively. Besides, the z-score in assay [7] is 0.147; in assay [9] it was -1.35 (inactive); in [11] it was -3.73 (inactive); in assay [12], -0.587 (inactive); in assay [13], 1.65 (inactive); in assay [14], -0.823 (inactive).
With `COc1ccc([Si](C)(C)[C@@H]2[C@@H](CCO)O[C@]3(C(=O)N(Cc4cccc(N(C=O)c5ccccc5)c4)c4ccccc43)[C@H]2C)cc1`, the composite z-score amounted to 1.25 in [1]; 1.04 in assay [2]; 0.228 in assay [3]; 0.508 in assay [4]; 1.18 in assay [5]; 0.598 in assay [6]. Besides, the composite z-score with Lefty1 was 0.127; in [8], 0.893; in assay [10], -0.0398; in assay [15], 0.156; in assay [16], 0.0543; with Torsin-1A (Homo sapiens) [17], 0.0905. Moreover, the composite z-score in the assay with Torsin-1A (Homo sapiens) [18] is -0.004; in assay [19], 0.98. Moreover, the z-score is -0.0337 in assay [7]; 0.505 (inactive) in assay [9]; -7.17 (inactive) in assay [11]; 0.465 (inactive) in assay [12]; 7.39 (inactive) in assay [13]; -0.671 (inactive) in [14].
`COC(=O)c1c2oc(c1C(=O)OC)C(=O)N[C@H](Cc1ccccc1)Cn1nncc1C1(CCCCC1)NC(=O)N[C@H](CO)CC2`: the composite z-score is 0.265 in [1]; 0.275 in assay [2]; 0.13 in assay [3]; -0.0472 in assay [4]; 0.373 in assay [5]; 0.1 in assay [6]. In addition, the composite z-score in the assay on Lefty1 was 0.553; in [8], -0.0322; in assay [10], 0.159; in assay [15], 0.412; in assay [16], 0.0154; with Torsin-1A (Homo sapiens) [17] it was -0.0688. Further, the composite z-score with Torsin-1A (Homo sapiens) [18] is -0.0459; in assay [19] it was 0.798. For the same compound, the z-score in assay [7] was 3.5; in [9], -0.676 (inactive); in assay [11] it was -0.11 (inactive); in assay [12] it was -0.318 (inactive); in [13] it was 1.75 (inactive); in assay [14], 0.154 (inactive).
In the case of `COC(=O)[C@@]1(Cc2ccc(F)cc2)[C@H]2c3cc(C(=O)N4CCCC4)n(Cc4ccc(Cl)c(C(F)(F)F)c4)c3C[C@H]2CN1C(=O)c1ccccc1`, the composite z-score is 2.45 in assay [1]; 1.23 in [2]; 0.777 in [3]; 1.01 in [4]; 1.08 in [5]; -0.716 in assay [6]. Also, the composite z-score is -0.862 with Lefty1; 1.22 in assay [8]; 1.99 in assay [10]; 2.28 in assay [15]; 1.35 in [16]; 0.0817 in the assay with Torsin-1A (Homo sapiens) [17]. Moreover, the values for the composite z-score (in the assay with Torsin-1A (Homo sapiens) [18]; in assay [19]) were 0.51 and -0.239, respectively. In addition, the z-score in assay [7] was 0.815; in assay [9], 1.18 (inactive); in [11] it was -2.95 (inactive); in [12], 0.678 (inactive); in assay [13], 0.204 (inactive); in assay [14], 1.49 (inactive).
